Measurements from PubChem BioAssay AID589 (National Center for Advancing Translational Sciences (NCATS), 2007).
The whole screen tested about 59,000 compounds, of which about 6,200 (11%) were called active. Not shown: some 9% with an inconclusive outcome. Cut-off read from the data, not from the text of the source: active = max dye-equivalent concentration above about 10 nM; inconclusive = mostly about 1.1 nM to 9.6 nM; inactive = weaker than that. Shown is part of a subset that was picked to be rich in actives.

Experiment: qHTS Assay for Spectroscopic Profiling in 4-MU Spectral Region
Details: compound autofluorescence, 340/450 nm, 4-MU equivalents; active compounds read high
Summary of the method: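 Compounds in 100 mM Tris, pH 8.0, incubated 15 min at room temperature, then fluorescence read at 340 nm excitation/450 nm emission. Signal converted to 4-MU dye-equivalent concentration using an on-plate six-point 4-MU standard curve.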

Row | Structure (SMILES) | max dye-equivalent concentration
1 | CCOc1cc(-c2noc(CCC(=O)N3CCOCC3)n2)ccc1OC | inactive
2 | CCn1cc(C(=O)NCc2ccc3c(c2)OCO3)c2cc(OC)c(OC)cc2c1=O | inactive
3 | O=C(NCc1ccco1)c1nc(-c2ccccc2)n(-c2ccccc2)n1 | inactive
4 | Cc1cc(NC(=O)COC(=O)c2ccc(F)c(S(=O)(=O)N3CCOCC3)c2)no1 | inactive
5 | CC(=O)c1cc(-c2ccccc2)[nH]c1N1CCCC1 | inactive
6 | CCN(CC)S(=O)(=O)c1cccc(C(=O)NCC(=O)OCC(=O)NCc2ccccc2)c1 | inactive
7 | NC1(C(=O)OCc2ccccc2)CCCC1 | inactive
8 | Cc1ccc(-n2nc(-c3ccco3)cc2C(=O)NCc2cccnc2)cc1 | inactive
9 | CCCCCCn1c(CN2CCCC(C)C2)nc2c1c(=O)n(C)c(=O)n2C (stereo unspecified) | inactive
10 | O=C(O)c1ccc(C(=O)c2ccccc2C(=O)O)cc1C(=O)O | inactive
11 | Cc1nc2cnc(N3CCNCC3)nc2n(Cc2ccc(F)cc2)c1=O | 98 nM (active)
12 | CC(C)(C)n1nnnc1C(c1cccs1)N(Cc1cccnc1)CC1CCCO1 (stereo unspecified) | inactive
13 | COCc1[nH]nc2c1C(C1C=CCCC1)C(C#N)=C(N)O2 (stereo unspecified) | inactive
14 | COc1ccc(OCc2cccc(C(=O)N3CCCC3)c2)cc1 | 19 nM (active)
15 | c1coc(CNc2ncnc3ccccc23)c1 | inactive
16 | C=CCn1c(SCc2nnc(-c3ccccc3)o2)nnc1C(O)c1ccccc1 (stereo unspecified) | inactive
17 | CCC1=C(C(=O)OC)C(c2cc(OC)ccc2OC)C(C#N)=C(N)O1 (stereo unspecified) | inactive
18 | CCn1cc(C(=O)N2CCN(C3CCCCC3)CC2)c2cc(OC)c(OC)cc2c1=O | inactive
19 | Cc1cc(NC(=O)c2cc(-c3cccs3)on2)nn1Cc1ccc(Cl)cc1 | inactive
20 | CC(C)(C)c1cc(C(=O)NCc2cccnc2)ccn1 | inactive
21 | COC(=O)Cc1cc(=O)n(-c2nc3ccccc3s2)[nH]1 | inactive
22 | CCOC(=O)N1CCN(C(=O)c2ccc(S(=O)(=O)c3ccc(C)cc3)c(NC(C)=O)c2)CC1 | inactive
23 | Cc1cc(C)cc(NC(=O)C2CCN(c3nc(C)cc(C)n3)CC2)c1 | inactive
24 | Cc1cc(N2CCN(Cc3ccc4c(c3)OCO4)CC2)n2ncnc2n1 | inactive

Row | Structure (SMILES) | max dye-equivalent concentration
25 | O=c1cc(CSc2ccc(Cl)cc2)nc(N2CCOCC2)[nH]1 | inactive
26 | COC(=O)c1ccc(Oc2nc(NC(C)C)nc(SC)n2)cc1 | inactive
27 | Cc1ccc(C(=O)OCC(=O)NCc2ccc3c(c2)OCO3)s1 | inactive
28 | Cc1nonc1OCCn1nnnc1N | inactive
29 | Clc1ccccc1-c1cc(NCCN2CCOCC2)ncn1 | inactive
30 | O=C(OC1CCOC1=O)c1ccc(-c2nc3ccccc3s2)s1 (stereo unspecified) | 550 nM (active)
31 | O=C(CC1NCCNC1=O)Nc1ccc(Oc2ccccc2)cc1 (stereo unspecified) | inactive
32 | O=C(Nc1cccc(OCC(=O)N2CCOCC2)c1)C1CCCCC1 | inactive
33 | Cc1nc2nc(CSc3nc4ccccc4s3)cc(=O)n2[nH]1 | inactive
34 | CC(=O)C1=C(O)C(=O)N(c2ccc(S(N)(=O)=O)cc2)C1c1ccccc1F (stereo unspecified) | 21 nM (active)
35 | COCCNC(=O)C(c1ccc(C)o1)N(Cc1ccccc1)C(=O)Cn1nnc2ccccc21 (stereo unspecified) | inactive
36 | O=C(c1ccc([N+](=O)[O-])cc1)[C@@H](Br)[C@@H](Br)c1ccnc2ccccc12 | inactive
37 | CCOc1ccccc1Nc1nnc(SCC(=O)Nc2cc(C)on2)s1 | inactive
38 | CS(=O)(=O)N(CC(=O)NCc1ccco1)c1ccc2c(c1)OCO2 | 27 nM (active)
39 | Cc1nc(NCc2ccccc2)c(C(N)=O)c2c1COC(C)(C)C2 | 100 nM (active)
40 | CCCC(CCC(=O)OC)(C(=O)OCC)c1csc(N)n1 (stereo unspecified) | inactive
41 | Cn1c(=O)n(C)c2cc(C(=O)Nc3ccc4c(c3)OCO4)ccc21 | inactive
42 | CCCC(=O)Nc1cc(OCC)c(NC(=O)NC2CCCCC2)cc1OCC | inactive
43 | CC(=O)N(Cc1cccs1)C1CCOC(C)(C)C1 (stereo unspecified) | inactive
44 | CC(=O)CSc1nnc(CSc2ncccn2)n1C1CCCCC1 | inactive
45 | CC1CN(C(=O)CN2C(=O)NC(C)(c3ccccc3)C2=O)CC(C)O1 (stereo unspecified) | inactive
46 | COc1ccc(CC(=O)Nc2nc3n(n2)C(c2ccccc2)CC(=O)N3)cc1OC (stereo unspecified) | inactive
47 | CCn1c(CNC(=O)c2ccc(OC)c(OC)c2)nnc1SCC(=O)Nc1ccccc1 | inactive
48 | COC(=O)c1cc(NC(=O)CN2CCC(C(N)=O)(N3CCCCC3)CC2)cc(C(=O)OC)c1 | inactive

Row | Structure (SMILES) | max dye-equivalent concentration
49 | C[C@@H]1C[C@H]2[C@@H]3C[C@H](F)C4=CC(=O)C=C[C@@]4(C)[C@]3(F)[C@H](O)C[C@]2(C)[C@@]1(O)C(=O)CO | inactive
50 | O=C(O)C1C2C=CC(C2)C1C(=O)N1CCN(CCO)CC1 (stereo unspecified) | inactive
51 | O=c1oc2c(CN3CCCCC3)c(O)ccc2c2c1CCCCC2 | 12000 nM (active)
52 | O=S(=O)(NCc1cccnc1)c1ccc(Br)s1 | inactive
53 | Cc1cccc(OCc2nnc(SCn3nnc4ccccc4c3=O)o2)c1 | inactive
54 | COc1cc2nc(N3CCN(C(=O)[C@@H]4CCCO4)CC3)nc(N)c2cc1OC | 890 nM (active)
55 | O=C(Nc1cccc(F)c1)N1CCC2(CC1)CCN(S(=O)(=O)c1ccccc1)CC2 | inactive
56 | O=C(Nc1nc2cc3c(cc2s1)OCCO3)c1cccc(S(=O)(=O)N2CCOCC2)c1 | 18 nM (active)
57 | COc1ccc(-c2ccnc(SCC(=O)N3CCOCC3)n2)cc1 | 110 nM (active)
58 | Cc1nc2cnc(N3CCN(C)CC3)nc2n(CCC#N)c1=O | inactive
59 | CCOc1ccccc1C1C(C(=O)OC)=CN(C)C=C1C(=O)OC | 10000 nM (active)
60 | Fc1ccccc1OCCSc1nc2ccccc2o1 | inactive
61 | COc1cccc(OC)c1OCCN1CCN(C(=O)c2ccco2)CC1 | inactive
62 | COc1ccc(Cc2nnnn2CC(=O)O)cc1 | inactive
63 | CC1CCCN(c2ccc(C(=O)NCCc3ccccc3)cn2)C1 (stereo unspecified) | inactive
64 | C[N+]1(CCN=C=NC2CCCCC2)CCOCC1 | inactive
65 | CN(C)CCCNc1c2c(c(C#N)c3nc4ccccc4n13)CCC2 | 98 nM (active)
66 | CSc1cccc(NC(=O)CSc2ccccc2)c1 | inactive
67 | Cc1cc(C)c2nc(SCCC#N)nc(C)c2c1 | inactive
68 | COc1ccc(Cl)cc1S(=O)(=O)Nc1cccc(C(=O)O)c1 | inactive
69 | c1cnn(-c2cc(N3CCOCC3)ncn2)c1 | inactive
70 | Cc1ccccc1N1C(=O)C2ON(c3ccccc3)C(c3ccncc3)C2C1=O (stereo unspecified) | inactive
71 | Cc1ccc(/C(=C/CN2CCCC2)c2ccccn2)cc1 | inactive
